# HP1b binding inh: HTS for Inhibitors of HP1-beta Chromodomain Interactions with Methylated Histone Tails; Potency, µM (highest dose often 114 µM), without a hit: top-dose activity change, negative = inhibition, actives largely listed as inhibitors; Chromobox protein homolog 1 (Homo sapiens), P83916; 390,000 tested, 0.56% active; AID 540317, 2011; AlphaScreen HP1-beta / biotin-H3K9me3 peptide binding; further: nearly all actives have a fitted effect of over 70% in size
#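 Compound inhibition of the preformed complex between 50 nM HP1-beta and 50 nM biotinylated H3K9me3 peptide was read by AlphaScreen. Buffer was PBS pH 7.4 with 0.01% Tween-20. Incubations ran 30 min at room temperature, with 10 ug/mL donor/acceptor beads.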
# JMJD2A Tudor: qHTS Assay for Inhibitors of JMJD2A-Tudor Domain | Lysine-specific demethylase 4A (Homo sapiens), O75164 | AlphaScreen JMJD2A-Tudor / H3K4me3 peptide binding | Potency, µM (series often up to 114 µM), for inactives: at the highest dose activity change, negative = inhibition, most hits filed as inhibitors | 390,000 tested, 4.4% active | AID 504339, 2011; further: on the % scale 0 is the no-effect control and ±100 the full control effect; nearly all actives have a fitted effect of over 50% in size
# BAZ2B block: qHTS Assay for Inhibitors of BAZ2B. Bromodomain adjacent to zinc finger domain protein 2B (Homo sapiens), Q9UIF8. AlphaScreen BAZ2B-H3K14Ac peptide displacement. Potency, µM (highest dose often 114 µM), for inactives: at the top dose activity change, negative = inhibition, usual class: inhibitors. 360,000 tested, 4.4% active. AID 504333, 2011; further: on the % scale 0 is the no-effect control and ±100 the full control effect; nearly all actives have a fitted effect of over 60% in size
# Target sequence (Q9UIF8 whole entry, looked up, the tested form may be a part): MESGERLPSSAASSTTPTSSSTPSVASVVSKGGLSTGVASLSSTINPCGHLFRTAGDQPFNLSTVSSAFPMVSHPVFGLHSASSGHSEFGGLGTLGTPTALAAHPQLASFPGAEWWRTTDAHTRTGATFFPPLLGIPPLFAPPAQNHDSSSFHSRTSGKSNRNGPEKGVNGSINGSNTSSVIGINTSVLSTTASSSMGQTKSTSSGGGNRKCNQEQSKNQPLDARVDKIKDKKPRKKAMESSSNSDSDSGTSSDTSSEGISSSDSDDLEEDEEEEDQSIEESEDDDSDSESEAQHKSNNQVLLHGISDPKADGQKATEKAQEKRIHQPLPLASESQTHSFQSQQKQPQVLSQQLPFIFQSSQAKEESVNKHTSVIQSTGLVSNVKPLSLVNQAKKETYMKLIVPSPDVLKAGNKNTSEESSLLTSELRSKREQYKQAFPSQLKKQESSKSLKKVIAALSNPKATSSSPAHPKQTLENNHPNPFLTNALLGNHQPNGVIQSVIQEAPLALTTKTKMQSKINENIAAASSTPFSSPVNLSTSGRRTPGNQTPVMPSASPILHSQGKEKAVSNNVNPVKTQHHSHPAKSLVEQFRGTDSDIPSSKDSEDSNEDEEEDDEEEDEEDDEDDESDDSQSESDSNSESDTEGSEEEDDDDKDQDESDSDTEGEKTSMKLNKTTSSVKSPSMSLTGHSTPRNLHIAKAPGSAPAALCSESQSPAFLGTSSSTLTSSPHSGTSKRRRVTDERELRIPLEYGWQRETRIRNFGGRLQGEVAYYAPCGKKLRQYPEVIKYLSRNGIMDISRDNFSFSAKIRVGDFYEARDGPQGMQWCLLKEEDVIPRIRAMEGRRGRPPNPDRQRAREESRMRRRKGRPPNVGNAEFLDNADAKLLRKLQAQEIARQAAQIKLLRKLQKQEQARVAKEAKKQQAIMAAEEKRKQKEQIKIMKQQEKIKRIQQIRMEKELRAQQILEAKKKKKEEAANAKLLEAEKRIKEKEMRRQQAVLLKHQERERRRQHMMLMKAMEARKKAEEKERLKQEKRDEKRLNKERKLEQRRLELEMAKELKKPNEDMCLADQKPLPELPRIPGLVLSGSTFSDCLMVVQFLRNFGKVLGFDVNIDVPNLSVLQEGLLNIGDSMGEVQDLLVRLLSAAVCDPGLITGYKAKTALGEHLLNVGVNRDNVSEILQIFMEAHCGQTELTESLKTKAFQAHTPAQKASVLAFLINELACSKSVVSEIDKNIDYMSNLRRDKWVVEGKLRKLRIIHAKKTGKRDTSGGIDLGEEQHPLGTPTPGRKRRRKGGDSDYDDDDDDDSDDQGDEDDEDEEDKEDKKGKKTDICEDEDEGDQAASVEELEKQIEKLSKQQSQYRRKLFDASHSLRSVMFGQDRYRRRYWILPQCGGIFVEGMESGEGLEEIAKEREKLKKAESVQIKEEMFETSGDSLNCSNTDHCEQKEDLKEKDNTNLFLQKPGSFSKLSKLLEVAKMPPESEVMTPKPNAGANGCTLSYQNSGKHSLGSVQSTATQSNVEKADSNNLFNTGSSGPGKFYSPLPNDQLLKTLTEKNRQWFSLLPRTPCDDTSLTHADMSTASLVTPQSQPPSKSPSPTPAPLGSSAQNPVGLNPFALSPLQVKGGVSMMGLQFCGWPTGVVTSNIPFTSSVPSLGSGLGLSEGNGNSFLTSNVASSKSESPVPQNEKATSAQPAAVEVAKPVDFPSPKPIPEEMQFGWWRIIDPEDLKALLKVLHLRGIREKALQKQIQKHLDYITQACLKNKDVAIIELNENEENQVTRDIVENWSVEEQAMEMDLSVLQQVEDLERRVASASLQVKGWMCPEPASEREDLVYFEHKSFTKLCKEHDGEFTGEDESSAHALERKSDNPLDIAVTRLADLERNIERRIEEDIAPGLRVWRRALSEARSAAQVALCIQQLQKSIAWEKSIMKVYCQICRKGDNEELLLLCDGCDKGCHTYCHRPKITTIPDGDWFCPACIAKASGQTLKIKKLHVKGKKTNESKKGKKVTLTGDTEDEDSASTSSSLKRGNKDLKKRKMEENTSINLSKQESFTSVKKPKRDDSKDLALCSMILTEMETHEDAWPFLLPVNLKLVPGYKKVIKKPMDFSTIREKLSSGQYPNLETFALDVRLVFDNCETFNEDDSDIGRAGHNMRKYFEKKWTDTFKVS
#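 AlphaScreen displacement of biotin-H3(5-23)K14Ac peptide (50 nM final) from BAZ2B (50 nM final) in PBS pH 7.4, 0.01% Tween-20; complex preformed 30 min RT, then compounds (top 110 uM) 30 min RT, beads 20 min dark.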
# PLK1 PBD inh: qHTS for Inhibitors of PLK1-PDB (polo-like kinase 1 - polo-box domain): Primary Screen | Potency, µM, for inactives: max response, negative = inhibition, most hits filed as inhibitors | Plk1 PBD binding of FITC phosphopeptide, fluorescence polarization | 360,000 tested, 2.8% active; further: series mostly up to about 57 µM; on the % scale 0 is the no-effect control and ±100 the full control effect; nearly all actives have a fitted effect of over 65% in size
# L3MBTL1 inh: qHTS Assay for the Inhibitors of L3MBTL1; 230,000 tested, 0.66% active; Lethal(3)malignant brain tumor-like protein 1 (Homo sapiens), Q9Y468; AlphaScreen L3MBTL1–H3K9me1 peptide binding; Potency, µM (titrated, usually from 57.1 µM), inactives show at the highest dose activity, negative = inhibition, hits mostly inhibitors; further: on the % scale 0 is the no-effect control and ±100 the full control effect; nearly all actives have a fitted effect of over 60% in size
#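 Displacement of a biotinylated histone H3(1-15) peptide monomethylated at Lys9 (75 nM) from L3MBTL1 (50 nM) was measured by AlphaScreen after a 30 min room-temperature compound incubation; cefsulodin titration served as intraplate control.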
# VDR inhibitor: Inhibitors of the vitamin D receptor (VDR): qHTS | VDR-SRC2-3 peptide fluorescence polarization, 2 h | AID 504847, 2011 | 400,000 tested, 0.93% active | Vitamin D3 receptor (Homo sapiens), P11473 | Potency, µM, for inactives: max response, negative = inhibition, actives largely listed as inhibitors; further: on the % scale 0 is the no-effect control and ±100 the full control effect
#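 Two reagent solutions held at 4 deg C in the dark were dispensed, compounds pinned at 23 nl, and the mixture incubated 2 h at room temperature. Read-out: fluorescence polarization of VDR–SRC2-3 peptide binding.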
# Active calls of the source: *; ? = inconclusive; . = no result given; [ ] = another dose, or the depositor's remark. In the library only some 6.9% were active in any assay of this set; here they are far more common. The call rests on the fitted dose curve; in most records, active means well fitted curve in the direction sought with a large enough effect; inconclusive means small, poorly fitted or top-dose-only effect, or another doubt; inactive means no such curve, though single readings can be large; an effect the other way counts as inactive or inconclusive. Potency means the concentration at half of the fitted maximal effect.
SMILES,HP1b binding inh,JMJD2A Tudor,BAZ2B block,PLK1 PBD inh,L3MBTL1 inh,VDR inhibitor
CSCCOC(=O)C1=C(C)NC(=O)NC1c1ccc2c(c1)OCO2 (stereo not drawn),19.4%,-9.6%,-9.5%,3.4%,-6.1%,-8.4%
C(=N\Nc1ncnc2nc[nH]c12)/c1cccs1,31.6%,?,50.1µM*,4.1%,-2.5%,3.7%
Cc1ccc2nc(-c3ccccc3N)[nH]c2c1,6.3%,-29.7%[57.1 µM],-21.6%,29.9µM*,-7.1%,?
COc1ccc(/C=C2/C(=O)N(c3nc4ccccc4s3)N=C2CSc2ccc(Cl)cc2)cc1,10.2%,-12.6%,-1.2%,8.44µM*,?,-2.8%
C/C(=N/NC(N)=S)c1cc2ccc(O)cc2oc1=O,?,?,?,30.2%,6.0%,-13.5%
COc1ccc(-c2n[nH]c(=S)n2-c2cc(OC)ccc2OC)cc1,-11.1%,10µM*,-15.6%,-1.7%,.,3.1%
CC1=C/C(=C\C=C(C#N)C#N)N(C)c2ccccc21,13.6%,-20.7%,-32.9%,13.4%,-11.9%,-4.1%
CSc1nnc(-c2cc3c(s2)-c2ccccc2CC3)o1,448.5%,224.7%,250.6%,-0.5%,113.3%,8.2%
O=C(NNC(=O)c1cc2ccccc2oc1=O)c1ccccc1[N+](=O)[O-],37.0%,-15.9%,5.6%,1.0%,.,-3.7%
COc1ccccc1CNC(=O)c1cc(S(=O)(=O)N2CCCCCC2)cn1C,26.6%[57 µM],-22.0%,-15.9%,.,.,11.7%
CNS(=O)(=O)c1cccc(C(=O)OCC(=O)Nc2ccc3ccccc3c2)c1,15.3%[57 µM],-11.0%,.,-2.0%,-0.8%,8.1%
Cc1cc(O)ccc1Nc1nc(-c2sc(N)nc2C)cs1,-31.2%,50.1µM*,-2.3%,?,-7.5%,-15.0%
CCOc1cc(Br)c(C2C(C(=O)OC)=C(C)NC3=C2C(=O)c2ccccc23)cc1OCC (stereo not drawn),-25.5%,-29.8%,31.6µM*,.,.,-4.5%
COc1cccc(C2CC(=O)Nc3c2c(=O)n(C)c2ncnn32)c1OC (stereo not drawn),6.3%,-3.4%,-32.4%,.,.,-14.1%
O=[N+]([O-])c1ccccc1/C=C/C=N/n1c(-c2cc(-c3ccccc3)n[nH]2)n[nH]c1=S,1.1%,50.1µM*,-32.3%,?,?,-7.0%
NC(=O)C1CCN(C(=S)NCCc2ccccc2)CC1,24.4%,-2.2%,-10.5%,-10.4%,6.6%,4.0%
COc1ccc2oc(=O)cc(-c3cc4cccc(OC)c4o3)c2c1,26.7%,-5.3%,-4.1%[57.1 µM],-11.0%,.,-9.8%
O=C(C[C@H]1C[C@H](C(=O)N2CCCCC2)[C@@]2(CCc3ccccc3)c3[nH]c4ccc(Cl)cc4c3CCN2C1=O)NCCCn1ccnc1,-23.4%,35.5µM*,.,-2.1%,-26.4%,4.9%
CCCCn1c(N)c(N(CCOC)C(=O)c2ccc(COc3ccccc3)o2)c(=O)[nH]c1=O,6.8%,-16.4%,-3.2%,-5.5%,9.7%,6.2%
CCSc1ncc(/C=N/Nc2ccc(Cl)cc2)n1C,39.8µM*,56.2µM*,35.5µM*,-7.6%,-13.6%,-9.4%
COc1ccc(CNC(=O)COC(=O)c2cc(C)nc3ccccc23)cc1,10.3%,-18.8%,.,-8.4%,1.3%,-27.2%
Cc1ccc(CNC(=O)Cn2ccc3cc(S(=O)(=O)N4CCCC4)ccc32)o1,22.8%,-26.0%,-14.2%[57.1 µM],-25.8%,.,-4.0%
O=[N+]([O-])c1cccc(CN2C(COCc3ccccc3)CCC=CS2(=O)=O)c1 (stereo not drawn),19.2%,-20.0%,.,.,.,-13.4%
COc1ccc(C=C(C#N)C(=O)c2ccccc2)cc1,.,.,.,6.7µM*,.,.
COc1ccc(C2(C(=O)O)CCCC2)cc1,22.4%,-28.9%,-6.9%,-0.7%,.,9.8%
Cc1cccc(S(=O)(=O)N2CCN(c3nc(-c4cccs4)nc4ccccc34)CC2)c1,39.1%,-14.3%,.,.,.,7.5%
